An excerpt weighted towards active compounds, which were near 5.5% of everything screened.
Integrin act MD = qHTS for Activators of Integrin-Mediated Alleviation for Muscular Dystrophy | alpha7betagal myoblasts, beta-gal FDG fluorescence, 48 h | Potency, µM (highest dose often 38.3 µM), without a hit: at the highest dose activation, hits mostly activators | 0.064% of 350,000 active | AID 624291, 2012;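 further: 100% = response of the positive control SU9516; nearly all actives have a fitted effect of over 60% in size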
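Alpha7betagal+/- myoblasts (passage 13) were plated 16-24 hr, then exposed to compounds (1:260 dilution of DMSO stock) for 48 hours at 37C. After MPER lysis, β-galactosidase reporter activity was read as FDG fluorescence (ex 480/em 540) after 30 minutes.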
RORg inh = qHTS for inhibitors of ROR gamma transcriptional activity | Drosophila S2 Gal4-RORgamma UAS-luciferase reporter, 20 h | Potency, µM (top dose mostly 53.6 µM), inactives show at the highest dose activity change, negative = inhibition, most hits filed as inhibitors | 5.4% of 310,000 active | AID 2551, 2010; further: on the % scale 0 is the no-effect control and ±100 the full control effect; nearly all actives have a fitted effect of over 60% in size
Target sequence (P51450 whole entry, looked up, the tested form may be a part): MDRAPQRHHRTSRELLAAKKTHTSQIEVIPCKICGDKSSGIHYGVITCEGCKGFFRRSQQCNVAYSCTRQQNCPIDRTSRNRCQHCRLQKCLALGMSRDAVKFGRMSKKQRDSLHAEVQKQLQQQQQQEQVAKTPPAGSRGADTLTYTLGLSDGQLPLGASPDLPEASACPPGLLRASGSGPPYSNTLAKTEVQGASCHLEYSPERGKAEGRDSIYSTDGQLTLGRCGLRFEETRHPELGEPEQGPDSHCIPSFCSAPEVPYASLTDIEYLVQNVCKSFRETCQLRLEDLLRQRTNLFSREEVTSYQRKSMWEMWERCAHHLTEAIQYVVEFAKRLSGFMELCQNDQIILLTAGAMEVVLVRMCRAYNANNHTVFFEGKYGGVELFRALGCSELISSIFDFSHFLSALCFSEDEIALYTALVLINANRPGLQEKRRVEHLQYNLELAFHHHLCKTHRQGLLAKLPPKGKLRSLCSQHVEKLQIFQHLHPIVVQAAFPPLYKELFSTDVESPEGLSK
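Stable Schneider cell line, Gal4 DNA-binding domain fused to ROR gamma, UAS-luciferase. Cmpd 1 hr RT → CuSO4 700 uM final → 20 hr RT → luciferase reagent 10 min → luminescence.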
VP16 counter = VP16 counterscreen qHTS for inhibitors of ROR gamma transcriptional activity; Drosophila S2 Gal4-VP16 UAS-luciferase, luminescence, 20 h; AID 2546, 2010; 3.5% of 310,000 active; Potency, µM (top dose mostly 53.6 µM), for inactives: top-dose activity, negative = inhibition, hits mostly inhibitors;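 further: Gal4-VP16 expression switched on by copper sulfate through the metallothionein promoter; on the % scale 0 is the no-effect control and ±100 the full control effect; nearly all actives have a fitted effect of over 50% in size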
uPA surface inh = qHTS for Inhibitors of Cell Surface uPA Generation. cell surface uPA generation assay, qHTS. Potency, µM (titrated, usually from 38.3 µM), inactives show at the top dose activity change, negative = inhibition, actives largely listed as inhibitors. 0.31% of 330,000 active. AID 540303, 2011; active means well fitted inhibition curve with a large enough effect; inconclusive means small, poorly fitted or top-dose-only effect; inactive means no such curve, though single readings can be large or run the other way; tested in mouse RAW 264.7 cells; further: on the % scale 0 is the no-effect control and ±100 the full control effect; nearly all actives have a fitted effect of over 55% in size
Chronic BCR inh = qHTS Assay to Find Inhibitors of Chronic Active B-Cell Receptor Signaling; ABC-DLBCL IkBa-CBG/CBR reporter, luminescence ratio, 4 h; 0.05% of 340,000 active; Potency, µM (highest dose often 46.1 µM), for inactives: top-dose activity change, negative = inhibition, actives largely listed as inhibitors; AID 493014, 2011; active means well fitted inhibition curve with a large enough effect in the signal ratio, with a control signal flat, not every such curve was filed as active; inconclusive means small, poorly fitted or top-dose-only effect, or effect the other way, or a change in a side signal; the % refers to the signal ratio;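 further: plate controls were basal doxycycline-induced cells for no effect and cells given 10 µM MG132 for full effect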
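Compounds up to 46 uM were incubated four hours with TMD8 cells whose green CBG68 luciferase is fused to IkappaBalpha; red CBR luminescence normalised the signal, and concentration-effect curves were fitted to fusion, red and ratio data.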
Mito fusion act = qHTS Assay for Small Molecule Inhibitors of Mitochondrial Division or Activators of Mitochondrial Fusion; Potency, µM (top dose mostly 46.1 µM), inactives show at the top dose growth rescue (activation), most hits filed as activators; S. cerevisiae fusion-defective mutant growth rescue, CellTiterGlo 48 h; AID 485298, 2010; 0.23% of 320,000 active; further: % of control where 0% means no effect; nearly all actives have a fitted effect of over 45% in size
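S. cerevisiae fusion-defective temperature-sensitive mutants (e.g. fzo1-1, mgm1-5) grown 48 h at 37C in YPEG (ethanol/glycerol non-fermentable) medium with 23 nl compound per well; growth rescue read as CellTiterGlo luminescence.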
Starred values were filed as active, the others as inactive; ? = inconclusive; / = no result shown; [ ] = another dose, or the depositor's remark. Unless noted, the call rests on the fitted dose curve; in most records, active means well fitted curve in the direction sought with a large enough effect; inconclusive means small, poorly fitted or top-dose-only effect, or another doubt; inactive means no such curve, though single readings can be large; an effect the other way counts as inactive or inconclusive. Potency means the concentration at half of the fitted maximal effect.

SMILES	Integrin act MD	RORg inh	VP16 counter	uPA surface inh	Chronic BCR inh	Mito fusion act
O=C1C2C3C=CC(C3)C2C(=O)N1c1ccc(Cc2ccncc2)cc1 (stereo not given)	-40%	-25%	22µM*	-6%	2%	-1%
CC1(C)CC(=O)C(C=Nc2ccc(C(=O)c3ccccc3)cc2N=CC2=C(O)CC(C)(C)CC2=O)=C(O)C1	18%	16µM*	-9%	0%	?	-1%
COCCNC(=S)Nc1ccc(Cl)c(Cl)c1	-9%	10µM*	?	0%	8%	-2%
COc1ccc(NC(=O)C[C@H]2C(=O)N(c3ccc(Br)cc3)C[C@@H]2C)cc1	0%	/	/	/	/	/
Clc1ccccc1-c1nc2ccccc2[nH]1	1%	-27%	-26%	-6%	?	-2%
Nc1c(-c2ccccc2)cnc2c(-c3ccccc3)cnn12	?	6.3µM*	7.1µM*	?	?	-2%
COc1ccc(N2CCN(C(=O)[C@@H]3CCCN3C3=NS(=O)(=O)c4ccccc43)CC2)cc1	17%	/	/	-7%	0%	-3%
Cc1c(N(C)S(=O)(=O)c2cc(C(=O)N3CCCC3)ccc2Cl)c(=O)n(-c2ccccc2)n1C	-1%	2%	-9%	8%	2%	3%
CC1(C)Cc2ccccc2-c2nnnn21	13%	10%	-4%	11%	3%	1%
O=C(Nc1ccc(N2CCN(c3ccc(F)cc3)CC2)c(C(=O)O)c1)c1cccs1	/	/	/	/	5%	/
Cc1ccc(NC(=O)N2CCc3ccccc32)cc1	-11%	?	10µM*	-11%	?	1%
COc1cccc(/C=C2\SC(=S)N(CCCC(=O)Nc3cccc(C(=O)O)c3)C2=O)c1	-8%	/	/	/	/	/
Cn1c(CCc2ccc(N)cc2)nc2ccccc21	11%	11µM*	?	?	1%	-4%
COc1ccc(CCCn2ncc3c2nc(N)n2nc(-c4ccco4)nc32)cc1	/	37%	-19%	/	/	/
O=c1c2ccc(Cl)cc2nc(-c2cccc(C(F)(F)F)c2)n1O	-38%	7.1µM*	3.5µM*	-12%	-4%	-5%
CN(C)S(=O)(=O)c1cccc(NC(=O)c2ccc(COc3ccccc3)cc2)c1	-59%	-44%	6.3µM*	-8%	?	2%
CC(=O)NCCNc1ncnc2ccc(-c3ccccc3C(F)(F)F)cc12	/	-12%	-5%	/	/	/
Cc1cc(=O)[nH]c(=S)n1-c1ccccc1	13%	-26%	0%	6%	?	-1%
COc1ccc(-n2c(Cc3ccccc3)nnc2SCc2ccc([N+](=O)[O-])cc2)cc1	6%	43%	-8%	14%	-19%	22%
Cc1ccc(S(=O)(=O)Nc2nc3ccccc3nc2Nc2cccc(S(=O)(=O)N3CCCC3)c2)cc1	-21%	?	-10%	-9%	-5%	5%
CCc1n[nH]c(=S)n1/N=C/c1ccc(N(C)c2ccccc2)cc1	4%	4.5µM*	?	-4%	-1%	10%
Cc1ccc(OCCNC(=O)/C=C/c2ccco2)cc1C	-15%	11%	-3%	-15%	1%	-3%
C=CCSc1cc(C)nc2c(-c3ccc(Cl)cc3)c(C)nn12	0%	20µM*	?	/	7%	3%
CCc1nnc(N/N=C/c2ccc(O)c(OC)c2)n1N	24%	16µM*	13µM*	-30%	?	-5%
Cc1nnc(NS(=O)(=O)c2ccc(F)cc2)s1	19%	/	/	1%	/	/
SMILES	Integrin act MD	RORg inh	VP16 counter	uPA surface inh	Chronic BCR inh	Mito fusion act
Cc1ccc(S(=O)(=O)N2C[C@H]3C(=O)C[C@@H](c4cccc(Cl)c4)N(S(=O)(=O)c4ccc(C)cc4)[C@H]3C[C@H]2c2ccccc2)cc1	-21%	/	/	/	/	/
O=C(CCCN1C(=O)/C(=C\c2ccco2)SC1=S)Nc1ccc(O)cc1C(=O)O	-17%	11µM*	14µM*	2%	1%	-7%
O=C(Nc1nnc(-c2ccc3c(c2)CCCC3)o1)c1c(F)cccc1F	-13%	0.5µM*	4.5µM*	-2%	?	0%
CN(CCOc1ccc(C[C@H](Nc2ccccc2C(=O)c2ccccc2)C(=O)O)cc1)c1ccccn1	/	38%	1%	/	/	/
C(=N\Nc1nc(N2CCCCCC2)nc(N2CCCCCC2)n1)/c1ccccc1	18%	8.9µM*	?	-7%	?	-4%
COc1ccc(/C(C)=N/NC(=O)c2ccccc2OCc2ccccc2)c(OC)c1	1%	-14%	-9%	0%	?	0%
Cc1ccc(-c2nnc(SCc3nc4ccccc4[nH]3)n2Cc2ccco2)cc1	-2%	11µM*	?	/	?	-5%
CCN(CC)c1ccc(NC(=O)c2ccccn2)cc1S(=O)(=O)Nc1ccccc1OC	-12%	/	/	2%	-12%	7%
NN=C1c2ccccc2C(=O)C1C(=O)C(c1ccccc1)c1ccccc1 (stereo not given)	-12%	/	/	5%	/	/
O=[N+]([O-])c1ccc(O)c2ncccc12	/	0.28µM*	0.56µM*	?	?	?
COc1ccc(C(=O)c2c(C)c3ccccc3n2CC(O)CNC(C)C)cc1 (stereo not given)	-57%	7.9µM*	20µM*	?	?	/
S=c1[nH]nc(Cc2ccccc2)n1Cc1ccco1	24%	14µM*	13µM*	/	4%	-4%
CCOc1ccc(C(=O)CCC(=O)NNC(=O)CCN2CCN(c3ccccc3)CC2)cc1	-19%	/	/	-1%	-6%	/
Cc1ccc(N(C(=O)CCl)C(C(=O)NC2CCCCC2)c2cccnc2)cc1C (stereo not given)	-68%	11µM*	?	-9%	?	0%
CC(C)(C)c1ccc(OCc2ccc(C(=O)NCc3cccnc3)o2)cc1	-24%	?	1.4µM*	?	-18%	3%
COc1ccc(C(=O)Cn2c(C(=O)/C=C/c3ccccc3)nc3ccccc32)cc1	-69%	4µM*	?	-11%	?	0%
C[C@H]1[C@@H](OC(=O)CCC(=O)O)OC2OC3(C)CC[C@H]4[C@H](C)CC[C@@H]1[C@@]24OO3 (stereo not given in full)	/	-17%	-3%	/	/	/
COc1ccc(NC(=O)CSc2nc3[nH]c(=O)cc(O)c3s2)c(OC)c1	15%	/	/	7%	1%	0%
CC(C)N1C(=S)N(Cc2ccco2)C(=O)C1CC(=O)Nc1ccccc1 (stereo not given)	-11%	18µM*	-8%	7%	?	9%
